Experimental findings from paper PMC7862700, “An all-to-all approach to the identification of sequence-specific readers for epigenetic DNA modifications on cytosine” are described below.

Assay in all cases: DAPPL (digital affinity profiling via proximity ligation, sequencing); 10 mM Tris-HCl pH 7.5, 50 mM NaCl, 1 mM DTT, 4% glycerol, room temperature, 30 min; GST-TFs on glutathione beads, 16-mer random dsDNA library, 0.1% formaldehyde crosslink after washing; high values mean tight binding
Assay [1] concerns the target T1, FEV (Homo sapiens, UniProt Q99581 1-238).
T1 sequence: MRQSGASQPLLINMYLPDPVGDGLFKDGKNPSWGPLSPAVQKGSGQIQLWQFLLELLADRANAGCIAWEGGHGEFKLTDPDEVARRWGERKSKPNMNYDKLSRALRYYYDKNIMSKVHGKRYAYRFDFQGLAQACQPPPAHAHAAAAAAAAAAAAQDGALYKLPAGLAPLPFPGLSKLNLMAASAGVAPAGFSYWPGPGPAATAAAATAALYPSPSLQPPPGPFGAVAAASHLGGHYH
The following applies: protein: recombinant; tags: N-terminal GST; dsDNA, one strand shown. Put shortly:
(§1)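 Each value of binding signal is a hexamer's read frequency for a factor divided by the same hexamer's frequency in the tag-only sample. Barcoded, bead-captured GST fusions of human transcription factors made in yeast were pooled with that sample and incubated with 200 nmole of a random double-stranded 16-mer DNA library in Tris/NaCl/DTT/glycerol buffer at room temperature for 30 min. Washing, 0.1% formaldehyde crosslinking, proximity ligation, PCR and Illumina NextSeq500 sequencing followed.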

Assay [2] has as its target ETV5 (Homo sapiens, UniProt P41161 1-510). To be noted: protein: recombinant; tags: N-terminal GST; dsDNA, one strand shown. Put shortly:
as §1

Assay [3] concerns the target HSF1 (Homo sapiens, UniProt Q00613 1-529). The following applies: protein: recombinant; tags: N-terminal GST; chain copies: 3; dsDNA, one strand shown. Put shortly: as §1
The target in assay [4] is T2, SPIC (Homo sapiens, UniProt Q8N5J4 1-248).
T2 sequence: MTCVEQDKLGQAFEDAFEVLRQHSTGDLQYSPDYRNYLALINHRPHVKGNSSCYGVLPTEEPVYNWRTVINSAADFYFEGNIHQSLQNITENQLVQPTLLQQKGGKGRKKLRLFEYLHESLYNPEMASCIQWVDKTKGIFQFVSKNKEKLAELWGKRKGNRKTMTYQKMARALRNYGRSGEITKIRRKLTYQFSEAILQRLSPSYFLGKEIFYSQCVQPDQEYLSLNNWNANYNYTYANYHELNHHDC
The following applies: protein: recombinant; tags: N-terminal GST; dsDNA, one strand shown. Put shortly: as §1

Assay [5] addresses ELF4 (Homo sapiens, UniProt Q99607 1-663). The following applies: protein: recombinant; tags: N-terminal GST; dsDNA, one strand shown. Put shortly:
as §1

For assay [6], the target named is T3, ELK4 (Homo sapiens, UniProt P28324-2 1-405).
T3 sequence: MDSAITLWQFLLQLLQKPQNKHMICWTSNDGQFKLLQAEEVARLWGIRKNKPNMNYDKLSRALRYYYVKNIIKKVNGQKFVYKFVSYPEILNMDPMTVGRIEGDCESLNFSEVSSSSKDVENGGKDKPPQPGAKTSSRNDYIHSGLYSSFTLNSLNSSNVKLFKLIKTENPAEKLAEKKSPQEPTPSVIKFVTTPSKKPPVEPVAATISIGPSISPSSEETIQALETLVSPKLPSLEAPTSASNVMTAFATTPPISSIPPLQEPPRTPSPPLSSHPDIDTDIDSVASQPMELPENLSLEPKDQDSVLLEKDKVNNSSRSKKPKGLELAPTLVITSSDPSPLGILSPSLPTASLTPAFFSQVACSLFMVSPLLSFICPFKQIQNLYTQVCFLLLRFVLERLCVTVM
To be noted: protein: recombinant; tags: N-terminal GST; dsDNA, one strand shown. An outline of the steps:
as §1

For assay [7], the target named is T4, ETV2 (Homo sapiens, UniProt O00321 1-342).
T4 sequence: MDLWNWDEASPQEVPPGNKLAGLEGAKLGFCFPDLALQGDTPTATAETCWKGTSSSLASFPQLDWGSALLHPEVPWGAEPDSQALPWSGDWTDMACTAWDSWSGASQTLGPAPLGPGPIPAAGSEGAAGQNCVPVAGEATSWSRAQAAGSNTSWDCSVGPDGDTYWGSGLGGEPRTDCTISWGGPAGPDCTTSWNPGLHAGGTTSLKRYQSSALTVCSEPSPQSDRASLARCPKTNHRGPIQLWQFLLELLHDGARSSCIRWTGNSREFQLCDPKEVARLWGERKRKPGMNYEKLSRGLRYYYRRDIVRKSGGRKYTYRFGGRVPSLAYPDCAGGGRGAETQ
To be noted: protein: recombinant; tags: N-terminal GST; dsDNA, one strand shown. An outline of the steps: as §1

For assay [8], the target named is T5, ELF3 (Homo sapiens, UniProt P78545 1-371).
T5 sequence: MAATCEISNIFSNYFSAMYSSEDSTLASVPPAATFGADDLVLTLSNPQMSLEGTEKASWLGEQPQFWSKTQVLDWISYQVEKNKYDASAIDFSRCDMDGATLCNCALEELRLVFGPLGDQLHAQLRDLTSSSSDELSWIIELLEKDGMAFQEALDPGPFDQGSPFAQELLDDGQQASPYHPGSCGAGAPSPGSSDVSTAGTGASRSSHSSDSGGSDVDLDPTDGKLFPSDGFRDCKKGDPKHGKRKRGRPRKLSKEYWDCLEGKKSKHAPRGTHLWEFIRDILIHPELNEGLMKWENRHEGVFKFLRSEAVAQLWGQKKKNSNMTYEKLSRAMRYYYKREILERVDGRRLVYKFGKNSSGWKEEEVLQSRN
To be noted: protein: recombinant; tags: N-terminal GST; dsDNA, one strand shown. An outline of the steps:
as §1

The target of assay [9] is CRX (Homo sapiens, UniProt O43186 1-299). The following applies: protein: recombinant; tags: N-terminal GST; dsDNA, one strand shown. Put shortly: as §1
Assay [10] deals with ETV1 (Homo sapiens, UniProt P50549 1-477). To be noted: protein: recombinant; tags: N-terminal GST; dsDNA, one strand shown. An outline of the steps:
as §1

Assay [11] deals with T6, ERF (Homo sapiens, UniProt P50548 1-548).
T6 sequence: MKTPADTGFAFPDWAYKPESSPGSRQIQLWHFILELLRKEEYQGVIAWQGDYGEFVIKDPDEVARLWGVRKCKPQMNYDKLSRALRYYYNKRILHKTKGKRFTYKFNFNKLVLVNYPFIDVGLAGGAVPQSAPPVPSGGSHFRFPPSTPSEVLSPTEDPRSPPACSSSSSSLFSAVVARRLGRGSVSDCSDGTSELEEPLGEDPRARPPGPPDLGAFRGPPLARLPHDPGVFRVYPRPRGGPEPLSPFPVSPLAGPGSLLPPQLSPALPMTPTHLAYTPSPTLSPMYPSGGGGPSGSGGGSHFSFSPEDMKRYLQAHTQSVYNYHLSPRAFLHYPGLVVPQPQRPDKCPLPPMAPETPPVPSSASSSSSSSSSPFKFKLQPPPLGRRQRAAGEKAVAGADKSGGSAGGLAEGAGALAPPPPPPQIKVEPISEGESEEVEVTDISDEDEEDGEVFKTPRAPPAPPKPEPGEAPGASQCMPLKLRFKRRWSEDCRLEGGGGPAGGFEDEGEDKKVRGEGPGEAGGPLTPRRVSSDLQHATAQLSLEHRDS
The following applies: protein: recombinant; tags: N-terminal GST; dsDNA, one strand shown. An outline of the steps: as §1

The target in assay [12] is T7, ETV3L (Homo sapiens, UniProt Q6ZN32 1-361).
T7 sequence: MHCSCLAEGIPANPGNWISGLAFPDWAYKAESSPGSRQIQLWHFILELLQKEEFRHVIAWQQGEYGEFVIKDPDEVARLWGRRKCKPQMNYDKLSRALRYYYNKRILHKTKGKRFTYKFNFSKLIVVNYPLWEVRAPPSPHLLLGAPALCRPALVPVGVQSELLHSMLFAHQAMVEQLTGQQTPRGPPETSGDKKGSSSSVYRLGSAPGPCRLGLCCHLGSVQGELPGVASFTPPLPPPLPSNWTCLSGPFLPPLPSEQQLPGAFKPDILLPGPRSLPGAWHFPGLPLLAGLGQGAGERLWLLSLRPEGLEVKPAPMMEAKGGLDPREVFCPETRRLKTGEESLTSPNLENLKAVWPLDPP
To be noted: protein: recombinant; tags: N-terminal GST; dsDNA, one strand shown. Put shortly: as §1

Assay [13] concerns the target T8, ETS2 (Homo sapiens, UniProt P15036 1-469).
T8 sequence: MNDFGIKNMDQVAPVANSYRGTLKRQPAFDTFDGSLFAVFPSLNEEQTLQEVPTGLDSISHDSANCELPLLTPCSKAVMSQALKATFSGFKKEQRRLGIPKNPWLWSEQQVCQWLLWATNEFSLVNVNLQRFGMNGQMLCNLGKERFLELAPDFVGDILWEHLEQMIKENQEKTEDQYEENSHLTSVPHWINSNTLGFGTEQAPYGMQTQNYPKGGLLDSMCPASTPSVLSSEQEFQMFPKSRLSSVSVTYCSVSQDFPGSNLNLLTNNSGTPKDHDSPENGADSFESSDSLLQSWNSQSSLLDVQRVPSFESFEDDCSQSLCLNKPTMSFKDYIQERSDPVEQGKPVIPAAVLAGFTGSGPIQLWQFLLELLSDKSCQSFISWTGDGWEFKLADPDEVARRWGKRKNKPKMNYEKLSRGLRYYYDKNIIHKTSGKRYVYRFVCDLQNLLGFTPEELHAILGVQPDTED
The following applies: protein: recombinant; tags: N-terminal GST; dsDNA, one strand shown. Put shortly:
as §1

Assay [14] concerns the target T9, SPDEF (Homo sapiens, UniProt O95238 1-335).
T9 sequence: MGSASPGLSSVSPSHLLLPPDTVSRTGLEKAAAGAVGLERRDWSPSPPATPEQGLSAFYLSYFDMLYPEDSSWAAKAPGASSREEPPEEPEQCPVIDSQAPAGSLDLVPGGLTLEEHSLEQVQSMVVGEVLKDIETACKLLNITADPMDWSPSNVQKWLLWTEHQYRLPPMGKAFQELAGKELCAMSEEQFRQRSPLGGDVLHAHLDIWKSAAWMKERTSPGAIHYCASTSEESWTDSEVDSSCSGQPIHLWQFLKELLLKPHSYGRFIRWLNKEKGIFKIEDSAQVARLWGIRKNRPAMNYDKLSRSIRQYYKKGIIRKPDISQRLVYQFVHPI
To be noted: protein: recombinant; tags: N-terminal GST; dsDNA, one strand shown. Put shortly: as §1

The target in assay [15] is T10, ETV7 (Homo sapiens, UniProt Q9Y603 1-341).
T10 sequence: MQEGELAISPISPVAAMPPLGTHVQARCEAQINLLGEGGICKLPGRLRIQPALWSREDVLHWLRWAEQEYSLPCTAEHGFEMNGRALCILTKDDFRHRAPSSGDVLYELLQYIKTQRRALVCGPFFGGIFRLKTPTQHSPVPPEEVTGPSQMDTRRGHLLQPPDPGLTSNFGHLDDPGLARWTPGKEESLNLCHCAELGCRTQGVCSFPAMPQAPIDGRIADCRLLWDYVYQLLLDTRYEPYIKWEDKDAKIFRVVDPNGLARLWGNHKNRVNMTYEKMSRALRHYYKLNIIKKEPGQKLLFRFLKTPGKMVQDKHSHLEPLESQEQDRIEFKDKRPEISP
The following applies: protein: recombinant; tags: N-terminal GST; dsDNA, one strand shown. Put shortly:
as §1

Assay [16] concerns the target T11, ELF5 (Homo sapiens, UniProt Q9UKW6-2 1-255).
T11 sequence: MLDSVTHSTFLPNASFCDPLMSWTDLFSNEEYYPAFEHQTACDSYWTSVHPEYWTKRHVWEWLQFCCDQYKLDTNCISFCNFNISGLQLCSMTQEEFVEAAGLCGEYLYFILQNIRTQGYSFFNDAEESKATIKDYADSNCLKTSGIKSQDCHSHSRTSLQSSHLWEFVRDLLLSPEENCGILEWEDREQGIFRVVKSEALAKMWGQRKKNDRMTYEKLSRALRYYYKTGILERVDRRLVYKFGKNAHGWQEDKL
To be noted: protein: recombinant; tags: N-terminal GST; dsDNA, one strand shown. Put shortly:
as §1

The target of assay [17] is T12, ETV3 (Homo sapiens, UniProt P41162-2 1-143).
T12 sequence: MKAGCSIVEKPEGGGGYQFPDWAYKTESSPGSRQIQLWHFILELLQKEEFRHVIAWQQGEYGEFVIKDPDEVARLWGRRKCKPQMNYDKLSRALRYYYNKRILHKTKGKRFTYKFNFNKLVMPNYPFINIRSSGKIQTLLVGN
The following applies: protein: recombinant; tags: N-terminal GST; dsDNA, one strand shown. An outline of the steps: as §1

The target in assay [18] is ETV6 (Homo sapiens, UniProt P41212 1-452). To be noted: protein: recombinant; tags: N-terminal GST; dsDNA, one strand shown. An outline of the steps: as §1
Chain of ETV6 (P41212 whole entry): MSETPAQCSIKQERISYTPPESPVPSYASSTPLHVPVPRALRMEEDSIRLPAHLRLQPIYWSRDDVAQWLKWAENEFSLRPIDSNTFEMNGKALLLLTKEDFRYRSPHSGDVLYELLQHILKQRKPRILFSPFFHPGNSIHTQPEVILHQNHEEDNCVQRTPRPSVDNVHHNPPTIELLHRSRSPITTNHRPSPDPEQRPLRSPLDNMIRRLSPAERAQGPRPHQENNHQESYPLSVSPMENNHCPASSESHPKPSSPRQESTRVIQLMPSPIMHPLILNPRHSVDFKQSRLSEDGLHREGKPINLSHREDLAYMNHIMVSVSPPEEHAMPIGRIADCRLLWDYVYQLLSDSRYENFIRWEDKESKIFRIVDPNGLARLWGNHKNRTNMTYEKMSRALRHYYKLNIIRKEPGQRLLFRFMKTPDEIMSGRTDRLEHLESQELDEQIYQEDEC

Chain of CRX (O43186 whole entry): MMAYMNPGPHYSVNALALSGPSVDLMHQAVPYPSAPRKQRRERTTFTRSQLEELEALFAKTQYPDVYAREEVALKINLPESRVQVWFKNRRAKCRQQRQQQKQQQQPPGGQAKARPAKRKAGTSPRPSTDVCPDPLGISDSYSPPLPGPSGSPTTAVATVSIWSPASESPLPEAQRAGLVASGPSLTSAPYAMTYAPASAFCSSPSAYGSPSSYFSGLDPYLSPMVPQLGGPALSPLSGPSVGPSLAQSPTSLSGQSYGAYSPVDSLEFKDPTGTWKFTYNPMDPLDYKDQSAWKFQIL
Chain of ETV5 (P41161 whole entry): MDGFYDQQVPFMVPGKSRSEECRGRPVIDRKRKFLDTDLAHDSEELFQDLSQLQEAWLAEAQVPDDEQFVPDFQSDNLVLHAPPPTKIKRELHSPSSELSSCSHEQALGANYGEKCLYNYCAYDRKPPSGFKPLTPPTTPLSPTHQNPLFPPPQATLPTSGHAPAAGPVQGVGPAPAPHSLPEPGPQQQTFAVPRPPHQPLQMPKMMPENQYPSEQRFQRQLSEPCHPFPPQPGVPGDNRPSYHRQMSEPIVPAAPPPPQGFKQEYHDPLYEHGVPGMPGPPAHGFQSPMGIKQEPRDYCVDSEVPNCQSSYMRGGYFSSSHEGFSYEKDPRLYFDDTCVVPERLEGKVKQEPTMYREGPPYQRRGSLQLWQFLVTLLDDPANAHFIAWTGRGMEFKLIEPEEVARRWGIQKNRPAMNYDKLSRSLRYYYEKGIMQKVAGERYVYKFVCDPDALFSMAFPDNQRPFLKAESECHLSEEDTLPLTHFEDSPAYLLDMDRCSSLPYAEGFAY
Chain of ELF4 (Q99607 whole entry): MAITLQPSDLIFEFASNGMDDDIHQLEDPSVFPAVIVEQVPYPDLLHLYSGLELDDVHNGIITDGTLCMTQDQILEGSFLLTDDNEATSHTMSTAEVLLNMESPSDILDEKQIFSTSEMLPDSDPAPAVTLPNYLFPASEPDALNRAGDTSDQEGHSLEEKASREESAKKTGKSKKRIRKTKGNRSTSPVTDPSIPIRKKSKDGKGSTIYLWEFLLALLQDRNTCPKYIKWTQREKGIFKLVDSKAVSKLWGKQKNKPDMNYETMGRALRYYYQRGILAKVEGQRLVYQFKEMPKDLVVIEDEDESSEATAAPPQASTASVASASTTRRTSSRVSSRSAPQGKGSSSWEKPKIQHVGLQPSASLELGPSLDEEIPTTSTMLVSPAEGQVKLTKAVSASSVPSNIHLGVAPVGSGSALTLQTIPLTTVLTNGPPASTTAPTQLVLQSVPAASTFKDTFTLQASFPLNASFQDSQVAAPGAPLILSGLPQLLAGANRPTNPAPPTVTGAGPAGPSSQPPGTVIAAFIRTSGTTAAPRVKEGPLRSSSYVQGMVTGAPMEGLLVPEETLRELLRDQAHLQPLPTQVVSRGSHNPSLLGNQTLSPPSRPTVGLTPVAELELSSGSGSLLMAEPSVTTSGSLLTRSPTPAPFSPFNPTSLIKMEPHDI
Chain of HSF1 (Q00613 whole entry): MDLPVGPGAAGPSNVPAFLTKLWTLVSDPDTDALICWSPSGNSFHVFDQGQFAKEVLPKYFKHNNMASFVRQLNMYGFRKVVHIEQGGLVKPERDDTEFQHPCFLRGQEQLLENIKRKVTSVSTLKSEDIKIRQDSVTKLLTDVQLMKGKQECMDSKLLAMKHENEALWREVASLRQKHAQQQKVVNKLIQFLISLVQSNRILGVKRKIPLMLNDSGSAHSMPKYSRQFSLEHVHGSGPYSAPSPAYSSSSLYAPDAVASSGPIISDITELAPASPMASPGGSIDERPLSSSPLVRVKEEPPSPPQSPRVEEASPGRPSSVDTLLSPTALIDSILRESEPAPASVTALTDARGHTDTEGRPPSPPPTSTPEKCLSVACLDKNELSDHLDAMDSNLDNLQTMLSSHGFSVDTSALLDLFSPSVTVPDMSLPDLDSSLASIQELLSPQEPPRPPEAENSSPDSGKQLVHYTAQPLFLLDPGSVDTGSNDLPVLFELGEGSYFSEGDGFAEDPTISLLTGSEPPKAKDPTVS
Chain of ETV1 (P50549 whole entry): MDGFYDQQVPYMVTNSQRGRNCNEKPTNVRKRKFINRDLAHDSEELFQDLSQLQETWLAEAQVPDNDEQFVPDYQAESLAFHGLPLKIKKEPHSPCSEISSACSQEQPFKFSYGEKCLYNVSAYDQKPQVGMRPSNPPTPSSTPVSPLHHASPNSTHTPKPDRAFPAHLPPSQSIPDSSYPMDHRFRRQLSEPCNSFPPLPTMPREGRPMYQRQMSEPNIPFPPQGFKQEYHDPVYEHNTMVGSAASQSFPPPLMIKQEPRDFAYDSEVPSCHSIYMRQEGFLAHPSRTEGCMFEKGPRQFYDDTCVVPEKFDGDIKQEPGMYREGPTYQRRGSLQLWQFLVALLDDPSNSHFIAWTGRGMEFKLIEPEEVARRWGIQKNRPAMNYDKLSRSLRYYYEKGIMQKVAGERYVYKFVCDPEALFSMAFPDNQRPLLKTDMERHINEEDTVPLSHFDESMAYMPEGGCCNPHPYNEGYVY

Regarding AAAATA, the binding signal in assay [1] is 1.15 fold enrichment (6-mer frequency, TF over GST control); in assay [2], 1.17 fold enrichment (6-mer frequency, TF over GST control); in assay [3], 1.34 fold enrichment (6-mer frequency, TF over GST control); in assay [4], 1.16 fold enrichment (6-mer frequency, TF over GST control); in assay [5], 1.17 fold enrichment (6-mer frequency, TF over GST control); in [6], 1.19 fold enrichment (6-mer frequency, TF over GST control). Also, the binding signal was 1.21 fold enrichment (6-mer frequency, TF over GST control) in [7]; 1.06 fold enrichment (6-mer frequency, TF over GST control) in assay [8]; 1.35 fold enrichment (6-mer frequency, TF over GST control) in assay [9]; 1.1 fold enrichment (6-mer frequency, TF over GST control) in [10]; 1.27 fold enrichment (6-mer frequency, TF over GST control) in assay [11]; 1.14 fold enrichment (6-mer frequency, TF over GST control) in assay [12]. Moreover, the binding signal is 1.24 fold enrichment (6-mer frequency, TF over GST control) in assay [13]; 1.06 fold enrichment (6-mer frequency, TF over GST control) in [14]; 1.22 fold enrichment (6-mer frequency, TF over GST control) in [15]; 1.2 fold enrichment (6-mer frequency, TF over GST control) in assay [16]; 1.13 fold enrichment (6-mer frequency, TF over GST control) in [17]; 1.25 fold enrichment (6-mer frequency, TF over GST control) in [18].
